Data from PubChem BioAssay (NCI).
This is part of a sample that, as a whole, favours compounds with a hit. Of some 83,000 tested, about 20% had one in any assay.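 Values shown are percent growth following 48 h exposure of cells in 96-well plates to a single concentration of compound; below 10 was considered active.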 Activity calls are given as the source filed them.

How the values were obtained:
Experiment in all cases: NCI-60 one-dose screen, 48 h (100 = growth as untreated, 0 = no growth, -100 = all killed)
Details in all cases: 10 µM unless noted
[1] = system: SK-MEL-2 melanoma
[2] = system: EKVX NSCLC
[3] = system: SN12C renal
[4] = system: UO-31 renal
[5] = system: TK-10 renal
[6] = system: ACHN renal
[7] = system: CAKI-1 renal
[8] = system: CCRF-CEM leukemia
[9] = system: MOLT-4 leukemia
[10] = system: SR leukemia
[11] = system: RPMI-8226 leukemia
[12] = system: OVCAR-8 ovarian
[13] = system: OVCAR-5 ovarian
[14] = system: OVCAR-4 ovarian
[15] = system: SK-OV-3 ovarian
[16] = system: IGROV1 ovarian
[17] = system: OVCAR-3 ovarian
[18] = system: HS 578T breast
[19] = system: NCI/ADR-RES ovarian

Measured: growth

CCCOc1ccc(/C=N/Nc2cc(C)nc3ccc(Cl)cc23)cc1
active: [3] -10.8% | [4] 7.59% | [8] 2.96% | [9] -42.5% | [10] -35.5% | [11] -20.2% | [12] -44.6% | [17] -27.5%
inactive: [1] 91.4% | [2] 72.8% | [5] 102% | [6] 23.3% | [7] 74.2% | [13] 96.3% | [14] 48.5% | [15] 89.1% | [16] 42.1% | [18] 89% | [19] 82.4%

COc1ccc(-c2[nH][nH]c(=O)c2-c2nc3ccccc3s2)cc1
inactive: [1] 104% | [2] 99.9% | [3] 98.4% | [4] 86.6% | [5] 108% | [6] 106% | [7] 88% | [8] 99.1% | [9] 102% | [10] 99.2% | [11] 99.4% | [12] 106% | [13] 105% | [14] 109% | [15] 106% | [16] 105% | [17] 110% | [18] 107% | [19] 97.7%

Cc1ccc(CNc2c3ccccc3nc3cc(NC(=O)CCN4CCCC4)ccc23)cc1
active: [3] 2.87% | [4] 3.83% | [5] -20% | [7] 7.04% | [8] -31.5% | [9] -33.5% | [10] -49.4% | [11] -44.6% | [12] 7.44% | [14] -38.4% | [16] 5.63% | [17] -73.3%
inactive: [1] 40.2% | [2] 39.3% | [6] 12.3% | [13] 20.7% | [15] 42.5% | [18] 14.6% | [19] 63.1%

CCCCC[n+]1ccc(SCC(=O)N(C)c2ccc(Oc3ccccc3)cc2)c2ccccc21
inactive: [1] 106% | [2] 114% | [3] 95.5% | [4] 86.9% | [5] 99.6% | [6] 107% | [7] 93.5% | [8] 85% | [9] 82% | [10] 84.5% | [11] 66.2% | [12] 98.4% | [13] 105% | [14] 92.6% | [15] 101% | [16] 117% | [17] 90.9% | [18] 109%

C=C1C(=O)O[C@H]2[C@H]1CC/C(CNC(=O)/C=C/c1ccccc1)=C\CC[C@@]1(C)O[C@@H]21
active: [2] -16.2% | [3] -32.1% | [4] -85.2% | [5] -47.1% | [6] -34.5% | [7] -88.1% | [8] 1.78% | [9] -26.4% | [10] 6.13% | [11] -10.5% | [12] 5.85% | [13] -21.6% | [16] -16.9% | [17] -85.1%
inactive: [1] 40.8% | [14] 38.5% | [15] 109% | [18] 28.6% | [19] 69.1%

O=C(CCN1CCCC1)Nc1ccc2c(Nc3ccc(F)cc3)c3ccccc3nc2c1
active: [3] 9.14% | [4] -89.1% | [5] -20.1% | [6] -13.3% | [7] -75.9% | [8] -17.8% | [9] -9.71% | [10] -20.9% | [11] -37.1% | [12] 4.18% | [14] -16.1% | [16] 0.357% | [17] -31.5%
inactive: [1] 49% | [2] 47.5% | [13] 12.9% | [15] 38.4% | [18] 25.2% | [19] 33.8%

COc1ccc2[nH]c(=O)c(CN3CCN(c4nccc(-c5ccc(Cl)cc5)n4)CC3)cc2c1
inactive: [1] 93.1% | [2] 96.4% | [3] 88.8% | [4] 80.7% | [5] 104% | [6] 81.9% | [7] 86.7% | [8] 85.1% | [9] 75.5% | [10] 70.3% | [11] 73.6% | [12] 66% | [13] 98.5% | [14] 71.4% | [15] 94.9% | [16] 106% | [17] 100% | [18] 72.9% | [19] 82.4%

O=S(=O)(NCCCNc1nccc(-c2c(-c3cccc(F)c3)nc3sccn23)n1)c1cccc2ccccc12
inactive: [1] 47.8% | [2] 56.1% | [3] 46.9% | [4] 20% | [5] 71.7% | [6] 34.7% | [7] 29.1% | [8] 38.5% | [9] 29.3% | [10] 62% | [11] 44.9% | [12] 38.5% | [13] 80.9% | [14] 40.2% | [15] 65.8% | [16] 22.3% | [17] 68.7% | [18] 55.9% | [19] 47.1%

O=S(=O)(NCCNc1nccc(-c2c(-c3cccc(O)c3)nc3occn23)n1)c1cccc(F)c1
inactive: [1] 61.1% | [2] 97.1% | [3] 76.6% | [4] 92.7% | [5] 136% | [6] 78% | [7] 71.6% | [8] 91.7% | [9] 93% | [10] 84.7% | [11] 97% | [12] 89.9% | [13] 128% | [14] 121% | [15] 91.8% | [16] 50.5% | [17] 94.7% | [18] 101% | [19] 107%

O=C1OC(Cc2ccccc2)C1c1ccccc1 (stereo not drawn)
inactive: [1] 102% | [2] 97.5% | [3] 97.7% | [4] 89% | [5] 89.4% | [6] 104% | [7] 97% | [8] 109% | [9] 101% | [10] 104% | [11] 109% | [12] 100% | [13] 98.9% | [14] 109% | [15] 121% | [16] 101% | [17] 110% | [18] 107% | [19] 105%

O=C(c1ccccc1)N1N=C(c2ccc(-n3ccc(C(F)(F)F)n3)c(F)c2)CC1c1ccc[nH]1 (stereo not drawn)
inactive: [1] 102% | [2] 100% | [3] 101% | [4] 90.4% | [5] 99.2% | [6] 110% | [7] 98.3% | [8] 105% | [9] 98.8% | [10] 104% | [11] 101% | [12] 104% | [13] 104% | [14] 116% | [15] 141% | [16] 108% | [17] 116% | [18] 107% | [19] 100%

COc1cc2nc(-c3ccc(Cl)cc3)cc(OCCCN3CCOCC3)c2cc1OC
active: [7] -12%
inactive: [1] 73.1% | [2] 55.7% | [3] 38.4% | [4] 59.6% | [5] 97.9% | [6] 40.6% | [8] 61.4% | [9] 56.4% | [10] 12.9% | [11] 20.4% | [12] 42.7% | [13] 42.8% | [14] 70.4% | [15] 68.4% | [16] 35.6% | [17] 77.8% | [18] 76.4% | [19] 44.6%

CN1C(=O)NC(c2ccc3c(c2)OCO3)C=C1c1ccccc1 (stereo not drawn)
inactive: [1] 100% | [2] 95.4% | [3] 89% | [4] 64.7% | [5] 85% | [6] 105% | [7] 82.8% | [8] 87.2% | [9] 94.3% | [10] 23.3% | [11] 65.5% | [12] 93.6% | [13] 93.9% | [14] 97.5% | [15] 94.1% | [16] 78.7% | [17] 91.1% | [18] 101% | [19] 98.8%

COc1ccc(/C=N/NC(=O)c2cnn3c2NC(c2ccccc2)C3)cc1OC (stereo not drawn)
inactive: [1] 41.9% | [2] 87.2% | [3] 81.8% | [4] 78.9% | [5] 75.6% | [6] 82.6% | [7] 56.1% | [8] 66.7% | [9] 50.3% | [10] 32.3% | [11] 83.2% | [12] 75.3% | [13] 92.1% | [14] 107% | [15] 78.9% | [16] 59.6% | [17] 18% | [18] 68% | [19] 85.5%

O=C(O)c1ccc(-c2nn(-c3ccc(C(F)(F)F)cc3)cc2CNc2ccc(Oc3ccccc3)cc2)cc1
inactive: [1] 90% | [2] 66.9% | [3] 78.2% | [4] 60.1% | [5] 98.3% | [6] 65.9% | [7] 91.8% | [8] 76.7% | [9] 67.6% | [10] 60.7% | [11] 46.5% | [12] 69% | [13] 103% | [14] 90.3% | [15] 135% | [16] 89% | [17] 92.5% | [18] 95.7% | [19] 81.9%

CCCCCCCCOc1ccc(/C=N/Nc2cc(C)nc3ccc(Br)cc23)cc1
inactive: [1] 96.2% | [2] 85% | [3] 68.2% | [4] 64.7% | [5] 90.3% | [6] 52.1% | [7] 84.1% | [9] 58% | [11] 36.6% | [12] 46.4% | [13] 101% | [15] 104% | [16] 62.5% | [17] 67.1% | [18] 64.1% | [19] 65.1%
active: [8] 7.66% | [10] -14.3% | [14] -1.74%
